Hits are enriched below; roughly 3.4% of the tested compounds scored in any of these assays.
MITF primary: inhibitors of human MITF. inhibition, % at 2.6 µM. O75030. 0.91% of 650,000 active. AlphaScreen MITF homodimerization, bead proximity signal; in the data active means inhibition above about 50%;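 further: 0% = vehicle wells with protein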
TEAD-YAP block: TEAD-YAP interaction inhibition | inhibition, % at 9.12 µM | 1.4% of 640,000 active | HEK-TIYL cells, TEAD-Gal4/YAP UAS-luciferase luminescence; in the data active means inhibition above about 32%;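 further: 0% = median of test compound wells and 100% = reference inhibitor wells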
FBW7 activator: human FBW7 E3 ligase activation, primary screen; AlphaScreen FBW7–phospho-cyclin E peptide binding, activator screen; normalized activity (activation), % at 26.1 µM; 0.13% of 650,000 active; AID 1259310; in the data active means normalized activity above about 1.9%;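 further: purified mutant Fbw7 with reduced substrate affinity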
Target sequence (Q969H0 whole entry, looked up): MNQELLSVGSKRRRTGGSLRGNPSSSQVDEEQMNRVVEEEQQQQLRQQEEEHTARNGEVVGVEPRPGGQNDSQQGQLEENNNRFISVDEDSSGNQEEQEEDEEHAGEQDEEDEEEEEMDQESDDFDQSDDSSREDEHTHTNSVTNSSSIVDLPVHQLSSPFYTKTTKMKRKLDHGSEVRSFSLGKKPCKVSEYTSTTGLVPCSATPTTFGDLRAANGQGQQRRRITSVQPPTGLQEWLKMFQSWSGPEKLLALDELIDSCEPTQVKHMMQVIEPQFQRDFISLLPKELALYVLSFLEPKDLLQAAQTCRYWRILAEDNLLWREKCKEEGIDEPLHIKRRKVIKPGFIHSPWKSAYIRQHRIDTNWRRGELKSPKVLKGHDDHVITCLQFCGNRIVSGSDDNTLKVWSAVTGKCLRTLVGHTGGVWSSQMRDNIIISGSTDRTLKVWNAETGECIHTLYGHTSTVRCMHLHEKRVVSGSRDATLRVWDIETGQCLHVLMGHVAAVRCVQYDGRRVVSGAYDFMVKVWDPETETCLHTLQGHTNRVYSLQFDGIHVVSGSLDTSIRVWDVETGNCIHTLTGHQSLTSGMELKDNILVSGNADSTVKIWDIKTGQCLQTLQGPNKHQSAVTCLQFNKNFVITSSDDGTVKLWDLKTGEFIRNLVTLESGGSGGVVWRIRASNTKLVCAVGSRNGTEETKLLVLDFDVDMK
GPR151 activ: human GPR151 activation | Q8TDV0 | PathHunter beta-arrestin GPR151 cells, luminescence | activation, % at 11.2 µM | 1% of 650,000 active | AID 1508602; in the data active means activation above about 4.9%;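 further: 0% = median of compound wells and 100% = cells with positive control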
* hit, by the source's call.

SMILES	MITF primary	TEAD-YAP block	FBW7 activator	GPR151 activ
C[n+]1cc(C(=O)NCCC[N+](C)(C)C)ccc1/C=N/O	12	-1	0	0
COCCNC(=O)/C(C#N)=C/c1ccc(-c2cc(Cl)ccc2Cl)o1	-6	-2	0	-1
CCc1sc(NC(=O)CN2CCCC2)nc1-c1ccccc1	5	22	0	1
O=C(Nc1cc(-c2ccccc2Oc2ccccc2F)ccn1)C1CCOC1 (stereo not drawn)	1	37*	0	0
COc1ccc(C2=NOC(C(=O)NCc3ccc(F)cc3)C2)cc1OC (stereo not drawn)	8	50*	0	1
O=C(O)C1=C(C(=O)Nc2ccc3c(c2)OCCO3)CCCC1	3	55*	0	0
COc1cccc(-c2cnc3ccc(NC4CCC(O)CC4)nn23)c1 (stereo not drawn)	-8	64*	-1	0
CCN(CC)CCNC1=C(Cl)C(=O)c2ccccc2C1=O	2	46*	0	-2
COc1ccc(Nc2c3c4c(cccc4[nH]c2=O)C(=O)c2ccccc2-3)cc1	3	55*	0	1
COc1ccc(-c2nnc(SCC(=O)Nc3ccc(N)cc3)n2-c2ccccc2)cc1	-92	-2	6.5*	0
COC(=O)C1=C(C)NC2=C(C(=O)c3ccccc32)C1c1cc(Cl)c(OC)c(OC)c1 (stereo not drawn)	14	61*	0	-1
O=C1CCCN1CCCNc1nc(Nc2cnccn2)nc2c1ncn2CCN1CCCC1=O	3	6	0	0
NC(=O)c1ccc(-n2c(CCC(=O)O)ccc2-c2ccccc2)cc1	7	-1	0	3
O=C(NC(=S)NC1CCS(=O)(=O)C1)c1ccccc1Br (stereo not drawn)	-7	6	0	-1
CCOc1ccc(N(C(C)C(=O)Nc2cc(Cl)ccc2OC)S(C)(=O)=O)cc1 (stereo not drawn)	4	32*	0	1
Cc1cccc(NC(=O)c2ccc(N)cc2)n1	10	61*	0	-6
COc1c(O)ccc(/C=N/NC(=O)COc2ccccc2C)c1[N+](=O)[O-]	-5	-8	0	3
CC(=O)O[C@H]1C(=O)[C@@]2(C)[C@H]([C@H](OC(=O)c3ccccc3)[C@]3(O)C[C@H](OC(=O)[C@H](O)[C@@H](NC(=O)c4ccccc4)c4ccccc4)C(C)=C1C3(C)C)[C@]1(OC(C)=O)CO[C@@H]1C[C@@H]2O	24	64*	0	-2
COc1ccccc1C(=O)NC(=S)Nc1ccccc1[N+](=O)[O-]	1	45*	0	-1
O=C(Nc1nc(CN2CCc3ccccc3C2)cs1)c1ccc(F)cc1	2	32*	0	1
Cc1ccc(-c2ccccc2)n1-c1ccc(C(=O)O)cc1	0	-9	0	-2
CS(=O)(=O)N(CC(=O)N=Nc1c(O)[nH]c2ccccc12)c1ccccc1F	17	-1	0	1
CCN(CC)c1ccc2cc(N3C(=O)CCC3=O)c(=O)oc2c1	8	62*	0	1
Cc1ccc(SCc2nnc(NC(=O)c3cccc([N+](=O)[O-])c3)s2)cc1	14	4	0	-1
CCC(=O)C(C#N)c1nnc(-c2ccccc2)s1 (stereo not drawn)	0	37*	0	-3
SMILES	MITF primary	TEAD-YAP block	FBW7 activator	GPR151 activ
COc1ccc(CCN2CCC(NCC3CC3)CC2)cc1	-5	8	0	0
CN(CC(=O)NCCC1=CCCCC1)S(=O)(=O)c1cccs1	-8	-16	0	2
CCCOC(=O)c1[nH]c2c(c1C)C(=O)CC(c1ccco1)C2 (stereo not drawn)	-8	56*	0	1
O=C(c1ccc(F)cc1Cl)N1CCC(Oc2nc3c(F)cccc3s2)CC1	24	12	1	0
N#CC1=C(N)C(C#N)(C#N)C(c2ccccc2)C2CCCC=C12 (stereo not drawn)	10	7	1.9*	2
O=C(Nc1ccccc1Br)c1cc([N+](=O)[O-])ccc1N1CCOCC1	-9	50*	0	1
OCCC1CN(Cc2ccn[nH]2)CCN1Cc1ccccc1F (stereo not drawn)	2	5	0	-1
CN(Cc1ccccc1)c1nnc(NC(=O)NCc2ccccc2)s1	-3	47*	0	1
c1ccc(-c2nc3nnnn3c3ccccc23)cc1	14	-3	0	3
O=C(Cn1c(=O)oc2cc(S(=O)(=O)N3CCCCCC3)ccc21)NC1CCCCC1	8	1	0	-1
O=C(NCC1CCCO1)c1ccc2c(c1)NC(=O)C(CS(=O)(=O)Cc1ccc(F)cc1)N2 (stereo not drawn)	-5	5	0	3
COc1cccc(CC2(CO)CCCN(Cc3c(C)nc4sccn34)C2)c1 (stereo not drawn)	22	41*	0	0
Cc1cc(C)cc(NC(=O)C(C)N2C(=O)c3ccccc3C2=O)c1 (stereo not drawn)	0	1	0	2
O=c1c(-c2ccc(Cl)cc2)coc2cc(O)ccc12	4	16	0	-4
COCCNC(=O)c1ccc(-c2ccc(SC)cc2)nc1NCC1CC1	2	7	0	2
Cc1cc(OCC(=O)NN2CCN(C)CC2)ccc1[N+](=O)[O-]	-8	-8	0	1
CCN(CC)c1ccc(N)c(C)c1	80*	12	0	-1
Oc1c(C(Nc2cccc(Cl)c2)c2ccccn2)ccc2cccnc12 (stereo not drawn)	45	62*	0	-1
CCCCCC(O)CCC(=O)NNC(=S)Nc1ccccc1 (stereo not drawn)	7	2	0	1
O=C1c2ccccc2C(=O)c2c1oc1c3c(ccc21)OCN(CCCN1CCOCC1)C3	22	81*	0	-1
O=C1CCCN1CCCNc1nc(Nc2ccccc2)c2ncn(C3CCCCC3)c2n1	-1	64*	1	-2
CCCN(CCO)Cc1ccc(Cl)c(Cl)c1	16	7	0	2
O=C(N/N=C/c1cccc([N+](=O)[O-])c1O)c1cccs1	73*	-46	-1	1
Cc1cc(N(C)C)nc(NCCNC(=O)C(C)(C)Oc2ccc(Cl)cc2)n1	9	32*	1	-2
Nc1c(C(=O)N2CCOCC2)sc2nc3c(cc12)CCCCC3	0	87*	0	-9
CCc1nn2cc(-c3ccccc3)nc2s1	10	74*	0	-10
CC(C)(C)C1CCc2c(sc3nc(CCC(=O)N4CCN(c5ccc(F)cc5)CC4)[nH]c(=O)c23)C1 (stereo not drawn)	-4	52*	1	-1
COc1ccc(/C=C/C(=O)Nc2ccc(S(=O)(=O)N(C)Cc3ccccc3)cc2)cc1	-7	43*	0	4
COc1ccc(-c2cn3cc(-c4cccc([N+](=O)[O-])c4)nc3n2C)cc1	2	98*	0	-7
O=c1[nH]c(N2CCOCC2)nc2c1CCN(Cc1ccccc1)C2	7	6	2.7*	0

Screening results as filed in PubChem.
